The record followed here is PubChem BioAssay AID1220 (Sanford-Burnham Center for Chemical Genomics, 2008).

“And” between values parts separate entries of the source, which are not always exact repeats. Identical values can stand only once. In all, about 190,000 compounds went through this assay and about 1,300 (0.68%) were called active. Rule as the data show it: active = inhibition above about 50%; inactive = the rest. The list comes from a sample in which actives are over-represented; it also holds similar structures and randomly drawn compounds.

Chain of Mannose-6-phosphate isomerase (Homo sapiens) (P34949 whole entry, looked up): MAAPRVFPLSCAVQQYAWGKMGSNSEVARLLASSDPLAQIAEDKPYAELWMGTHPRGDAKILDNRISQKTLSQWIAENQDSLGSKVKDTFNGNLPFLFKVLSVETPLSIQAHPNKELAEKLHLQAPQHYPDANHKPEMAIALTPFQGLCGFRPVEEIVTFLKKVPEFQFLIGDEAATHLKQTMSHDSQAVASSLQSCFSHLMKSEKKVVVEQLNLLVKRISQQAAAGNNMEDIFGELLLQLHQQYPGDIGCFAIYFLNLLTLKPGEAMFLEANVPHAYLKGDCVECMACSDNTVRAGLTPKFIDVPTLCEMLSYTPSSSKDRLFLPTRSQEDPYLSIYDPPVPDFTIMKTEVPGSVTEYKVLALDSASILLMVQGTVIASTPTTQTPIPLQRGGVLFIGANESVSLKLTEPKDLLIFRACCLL

The experiment concerns the target Mannose-6-phosphate isomerase (Homo sapiens) (UniProt P34949). The experiment can be described thus: MPI inhibition at elevated mannose 6-phosphate – biochemical, fluorescence intensity, high mannose 6-phosphate, primary screen (AID 1220). The conditions noted are these: recombinant PMI enzyme, coupled fluorescence intensity; at 20 µM; stronger effect = higher value.
The inhibition is the drop in the measured response relative to a control, in per cent. Consider `COc1ccc(N2CCN(/C(=N\S(=O)(=O)c3ccc(C)cc3)Nc3nc(C)cc(C)n3)CC2)cc1`, for which the inhibition is -1.1% (inactive).

`CC(C(=O)OCC(=O)Nc1ccc(S(=O)(=O)N2CCCCC2)cc1)N1C(=O)c2ccccc2C1=O` (stereo not drawn): the inhibition was 7.2% (inactive).

For `COc1ccccc1/C=C/C1=NC(=C\N(C)C)/C(=O)O1`, the inhibition is 56.8% (active).

Turning to `Cn1ccc2c([N+](=O)[O-])cccc2c1=O`, the inhibition is 23.6% (inactive).

Turning to `Nc1ncc2c(n1)-c1ccccc1CC2`, the inhibition is 32.5% (inactive).

`Cc1ccc(O)c(-c2cc(C(F)(F)F)[nH]n2)c1`: the inhibition was 3.7% (inactive).

`O=[N+]([O-])c1ccc(Oc2cccc3cccnc23)c([N+](=O)[O-])c1`: the inhibition was 11.4% (inactive).

Take `O=C(O)Cn1c2c(c3ccccc31)CCCC2`: the inhibition was 58.5% (active).

As for `CCOC(=O)c1cc2c(ccn2C)n1Cc1ccc(Cl)cc1`, the inhibition is 52.4% (active).

Take `COc1cc(N2CCCC2)ccc1C=O`: the inhibition was 23% (inactive).

In the case of `Cc1ccccc1Nc1ncnc(N)n1`, the inhibition was -3.4% (inactive).

Take `COc1ccccc1C(=O)Nc1ccccc1SC`: the inhibition was 10.6% (inactive).

In the case of `Cc1c(Nc2cc(N3CCCCCC3)c3nonc3c2[N+](=O)[O-])c(=O)n(-c2ccccc2)n1C`, the inhibition was 51.5% (active).

For `COc1ccc2[nH]c(=O)c(CNc3cccc(C)c3)cc2c1`, the inhibition was 55.1% (active).

As for `COc1ccccc1NC(=O)Nc1cc(NC(=O)Nc2ccccc2OC)c(C)nc1C`, the inhibition was -9.6% (inactive).

Regarding `O=C1C=C(Nc2ccccc2O)c2ccccc2C1=O`, the inhibition is 62.6% (active).

`Cc1sc2ncnc(NCC(C)(C)N3CCOCC3)c2c1C`: the inhibition was -3.6% (inactive).

Turning to `O=C(CCC1COc2ccccc2O1)NCc1ccccc1` (stereo not drawn), the inhibition was 0.9% (inactive).

Take `CCOc1ccc2oc(C(=O)NC3CCN(Cc4ccccc4)CC3)c(C)c2c1`: the inhibition was -4.4% (inactive).

As to `COc1cc(CNc2ccc(N3CCN(C(C)=O)CC3)cc2)ccc1OCc1ccccc1`, the inhibition is 38.7% (inactive).

Regarding `COc1cc(OC)c(-c2nnc3n(CCc4ccccc4)c(=O)c4ccccc4n23)cc1OC`, the inhibition is 10.4% (inactive).

`Cc1onc(-c2ccccc2)c1C(=O)N1CCN(C(=O)c2ccco2)CC1`: the inhibition is 2% (inactive).

With `O=S(=O)(Cc1ccccc1Cl)N1CCCCC1`, the inhibition is -3.8% (inactive).

Regarding `COc1cc2c(C(=O)N3CCN(C)CC3)c(C)oc2cc1Br`, the inhibition was 11.7% (inactive).

As for `COc1ccc2nc(NC(=O)c3ccc(-c4cccc([N+](=O)[O-])c4)o3)sc2c1`, the inhibition was -5.7% (inactive).

Regarding `C=CCNC(=S)N1CCC(C(=O)c2ccc3c(c2)OCCO3)CC1`, the inhibition is 12.3% (inactive).

With `CCC(=O)Nc1c(C#N)c2nc3ccccc3nc2n1-c1ccccc1C`, the inhibition was 24.5% (inactive).

As for `Oc1ccc2ccccc2c1CN1CCN(c2ccccc2)CC1`, the inhibition is -35.5% (inactive).

In the case of `Cc1ccc(NS(=O)(=O)c2ccc(Br)cc2)nc1`, the inhibition was 0.3% (inactive).

Take `O=c1[nH]c(SCC2CCCCO2)nc2ccccc12` (stereo not drawn): the inhibition is -2.3% (inactive).

Turning to `CC(C)CCN(C(=O)CNC(=O)c1cccs1)C(C(=O)NC1CCCC1)c1ccncc1` (stereo not drawn), the inhibition was -1.9% (inactive).

Take `CCn1cc(C(=O)NCCCN2CCN(C)CC2)c(=O)c2cc(S(=O)(=O)N3CCc4ccccc4C3)ccc21`: the inhibition was -2.9% (inactive).

Regarding `O=C1OCCC1Sc1nc2ccccc2c(=O)n1Cc1ccccc1` (stereo not drawn), the inhibition is -1.6% (inactive).

`COC(=O)C1C(=O)c2c([nH]c(C(=O)OC3CCCC3C)c2C)CC1C` (stereo not drawn): the inhibition was 12.3% (inactive).

As to `CCOC(=O)C(NC(=O)NC1CCCCC1)(c1ccccc1)C(F)(F)F` (stereo not drawn), the inhibition was -5.1% (inactive).

In the case of `CCOC(=O)CCC(NC(=O)CCCCCCCCC(=O)NC(CCC(=O)OCC)C(=O)OCC)C(=O)OCC` (stereo not drawn), the inhibition is 6.1% (inactive).

Regarding `COCc1cc(C)nc2sc(C(=O)NCCO)c(-n3cccc3)c12`, the inhibition was -8.1% (inactive).

Consider `C#CCOC(=O)Nc1cccn(Cc2c(Cl)cccc2Cl)c1=O`, for which the inhibition was -71% (inactive).

For the compound `CCCCC/C=N\NC(=O)Cc1ccc([N+](=O)[O-])cc1`, the inhibition was -6.9% (inactive).

Take `O=C(Oc1c(Cl)cc(Cl)c2cccnc12)c1cccs1`: the inhibition was 1.8% (inactive).

Turning to `CC(C)N(C(=O)Cn1cc(SCC(N)=O)c2ccccc21)C(C)C`, the inhibition is -4.4% (inactive).

In the case of `Cc1cc2cc(C=O)c(Cl)nc2cc1C`, the inhibition is 58.2% (active).

As to `COc1ccc(C(=O)n2nnc3ccccc32)cc1OC`, the inhibition is 6% (inactive).

As for `COc1cc(/C=N/NC(=O)C(Cc2c[nH]c3ccccc23)NC(=O)OCC(C)C)cc([N+](=O)[O-])c1OCc1ccccc1` (stereo not drawn), the inhibition was 53.6% (active).

`COc1cc(C(=O)OCCNC(=O)c2ccncc2)cc(OC)c1OC`: the inhibition is -20% (inactive).

For the compound `O=C(Cc1ccccc1)N/N=C/c1cccs1`, the inhibition is 4.5% (inactive).

In the case of `CCOc1cccc(N(C(=O)C2COc3ccccc3O2)C(C(=O)NC2CCCCC2)c2ccc(O)cc2)c1` (stereo not drawn), the inhibition is -4.1% (inactive).

Take `Cc1ccc2c(c1)nnn2C1CCN(S(=O)(=O)c2ccc(C(=O)N3C(C)CCCC3C)cc2)CC1` (stereo not drawn): the inhibition was 53% (active).

With `CCN(CC)c1ccc(NC(=O)c2ccccc2)cc1S(=O)(=O)Nc1ccccc1OC`, the inhibition is 9.4% (inactive).

On to `O=C(O)C1CCCCC1C(=O)Nc1ccccc1Cl` (stereo not drawn), for which the inhibition was -0.8% (inactive).

On to `CNC(=O)CSc1nc(N)c2c3c(sc2n1)CCC3`, for which the inhibition is 7.8% (inactive).

For `COc1ccc(CNC(=O)CN(c2ccccc2)S(=O)(=O)c2ccccc2[N+](=O)[O-])cc1`, the inhibition is -11.2% (inactive).

Take `CCOc1cc(-c2conc2N)cc(OCC)c1OCC`: the inhibition is 4.6% (inactive).

Take `COc1ccc(CCN(C)CCCN2CC(c3ccccc3)CC2=O)cc1OC` (stereo not drawn): the inhibition was -9.7% (inactive).

`O=C(NCCCn1ccnc1)C(Cc1ccc([N+](=O)[O-])cc1)N1C(=O)c2ccccc2C1=O` (stereo not drawn): the inhibition was -5.8% (inactive).

For `Cc1ccc(-c2nc(C3CCCN(S(=O)(=O)c4ccc(C)cc4)C3)no2)cc1` (stereo not drawn), the inhibition was 5.6% (inactive).

As for `Cc1cc(C)c(S(=O)(=O)Nc2cc(SCC(=O)O)c(O)c3ccccc23)cc1C`, the inhibition was 21.6% (inactive).

Take `Cc1ccc(O)c(N=Cc2sc3ccccc3c2Cl)c1`: the inhibition is 19.3% (inactive).

Turning to `Cc1cc(N)n2ncc(-c3ccc(F)cc3)c2n1`, the inhibition was 6.9% (inactive).

`COc1ccc(CCNC(=O)CN2C(=O)NC(C)(c3ccc([N+](=O)[O-])cc3)C2=O)cc1` (stereo not drawn): the inhibition was -0.6% (inactive).

Regarding `Cc1cc(NC(=O)c2ccco2)ncc1NC(=O)CCc1ccccc1`, the inhibition is 34.9% (inactive).

Consider `Cc1cc(C)nc(N(C#N)S(=O)(=O)c2ccc(Br)cc2)n1`, for which the inhibition was -3.3% (inactive).

`Brc1ccc(-c2nc(-c3ccccn3)no2)o1`: the inhibition is -1.3% (inactive).

`O=C(NC1=C(Nc2ccc(Cl)cc2)C(=O)c2ccccc2C1=O)c1ccccc1`: the inhibition is 58% (active).

Take `CCOC(=O)c1ccc(S(=O)(=O)N2CCN(S(=O)(=O)CC)CC2)cc1`: the inhibition was 4.2% (inactive).

As to `CCOC(=O)N1CCN(c2c(NCC3CCN(Cc4cccc(C)c4)CC3)c(=O)c2=O)CC1`, the inhibition was 8.2% (inactive).

In the case of `CC(=O)c1cccc(NC(=O)CCS(=O)(=O)c2cccc3nsnc23)c1`, the inhibition is -33.5% (inactive).

`COc1cc(NS(=O)(=O)c2ccc(C)cc2)c2ncccc2c1`: the inhibition is 32.6% (inactive).

In the case of `CCOc1cc(NC(=S)NCC2CCCO2)c(OCC)cc1NC(=O)CC` (stereo not drawn), the inhibition is 6.9% (inactive).

In the case of `CC(C)Nc1nc(NC(C)C)nc(C(=O)OCCO)n1`, the inhibition was -5.1% (inactive).

With `CCOC(=O)CNC(=O)Nc1ccccc1C(=O)OC`, the inhibition was -7.2% (inactive).

Turning to `CCOc1ccc(-c2csc(N)c2C(=O)OC)cc1`, the inhibition was 19.4% (inactive).

Consider `COc1cc2c(cc1OC)CN(C1CC(=O)N(c3c(C)cccc3C)C1=O)CC2` (stereo not drawn), for which the inhibition was 2.1% (inactive).

For the compound `CCN1CCN(CCOCCOc2ccccc2-c2ccccc2)CC1`, the inhibition was -4.3% (inactive).

On to `COc1cc(/C=N/S(=O)(=O)CCc2ccccc2)ccc1O`, for which the inhibition is 14.1% (inactive).

For the compound `CCOC(=O)c1cc(CC)sc1/N=C/c1c(O)ccc2ccccc12`, the inhibition is 60.7% (active).

On to `O=C(NCCn1ccc2ccccc21)C1CCCCC1`, for which the inhibition was 1.5% (inactive).

`COc1cc(/C=N/NC(N)=O)ccc1OC(=O)c1ccco1`: the inhibition was 3.7% (inactive).

For `CC1(C)Oc2ccc(C(=O)N3CCCCC3)cc2N(CC(=O)NCc2ccccc2)C1=O`, the inhibition is 107% (active).

As to `O=C(Nc1ccccc1)C1=C[C@H](c2csc3ccccc23)C[C@H](OCCCCO)O1`, the inhibition was 12.8% (inactive).

For `CCOc1cc(/C=C2\C(=O)N(c3ccc(C(N)=O)cc3)N=C2C)ccc1OC(=O)c1cccs1`, the inhibition is 61.4% (active).

`COC1=C(OC)C(=O)C(CCCCCCCCCCO)=C(C)C1=O`: the inhibition is 78.2% (active).

Consider `Cc1cccc(C)c1NC(=O)CSc1nnc(-c2cccnc2)o1`, for which the inhibition is 5.5% (inactive).

For the compound `CCOc1cc(NC(=S)NCCCN2CCOCC2)c(OCC)cc1NC(=O)c1cccc(F)c1`, the inhibition was 49.5% (inactive).

In the case of `CCN1C(=O)c2cccc3c(S(=O)(=O)NCc4ccccn4)ccc1c23`, the inhibition is -3.8% (inactive).

On to `O=[N+]([O-])c1ccc(Cl)cc1Sc1ccccn1`, for which the inhibition was 2.7% (inactive).

On to `CCN(Cc1ccccc1)S(=O)(=O)c1cc(C(=O)c2c(N)n(C)c(=O)n(C)c2=O)ccc1OC`, for which the inhibition is 0.7% (inactive).

Turning to `CC(C)=CCCC1=CCC(/C=N/NC(N)=O)C(C)C1` (stereo not drawn), the inhibition is -36.5% (inactive).

As for `Cc1nc2cc(N)ccc2n1-c1ccccc1`, the inhibition was 21.5% (inactive).

`Cc1c(OCC(F)(F)F)ccnc1CS(=O)c1nc2ccccc2[nH]1` (stereo not drawn): the inhibition was 4.7% (inactive) and 13.1% (inactive).

Turning to `O=S(=O)(c1ccc(NC(=S)Nc2ccccc2)cc1)N1CCOCC1`, the inhibition was -2.7% (inactive).

`COc1cc(/C=C2\CC/C(=C\c3cc(OC)c(OC)c(OC)c3)C2=O)cc(OC)c1OC`: the inhibition was 11.2% (inactive).

On to `Oc1c(Br)cc(Br)cc1C=Nc1ccc2c(c1)OCCO2`, for which the inhibition was 59.7% (active).

For `Cc1cnc(CN2CCc3c([nH]c4ccccc34)C2CC(C)C)[nH]1` (stereo not drawn), the inhibition was 11.2% (inactive).

For `C[C@H]1CC[C@@]2(O[C@H](CCO)C[C@@H](O)[C@@H]2O)O1`, the inhibition is 12.7% (inactive).

As for `C[n+]1ccc(/C=C/c2ccccc2O)c2ccccc21`, the inhibition was 12.7% (inactive).

Consider `Nc1cc(N2CCCC2)c(Cl)cc1[N+](=O)[O-]`, for which the inhibition was 25.9% (inactive).

For the compound `CCOC(=O)N1CCN(c2cc(N(C)CCO)c([N+](=O)[O-])c3nonc23)CC1`, the inhibition was 55.5% (active).
